# Laboratory results taken from PubChem BioAssay (Tox21).
# Results filed as inconclusive are left out. Values without a mark were called inactive. The call rests on the fitted dose curve; in most records, active means well fitted cell-killing curve with a large enough effect in the repeat runs; inconclusive means weak or mixed curves, or effect the other way; inactive means flat fitted curve, though single readings scatter.
# Test: qHTS assay to identify small molecule antagonists of the estrogen receptor alpha (ER-alpha) signaling pathway using the BG1 cell line in the presence of 0.1 nM 17-beta-estradiol - cell viability counter screen (AID 1259241); further: nearly all actives have a fitted effect of over 40% in size
# Conditions: VM7Luc4E2 (BG1) viability, CellTiter-Fluor protease, 22 h, 0.1 nM estradiol agonist added; series mostly up to 92.4 µM; activity change, negative = cytotoxicity: at the top concentration
# Source text: National Center for Advancing Translational Sciences [NCATS]
# NIH Chemical Genomics Center [NCGC]
# U.S. Environmental Protection Agency [EPA]
# National Institutes of Environmental Health Sciences [NIEHS]
# National Toxicology Program [NTP]
# U.S. Food and Drug Administration [FDA]
# Estrogen receptor (ER), a member of the nuclear hormone receptor plays an important role in development, metabolic homeostasis and reproduction. Two subtypes of ER, ER-alpha and ER-beta, have similar expression patterns with some uniqueness in both types. Endocrine disrupting chemicals (EDCs) and their interactions with steroid hormone receptors like ER causes disruption of normal endocrine function. Therefore, it is important to understand the effect of environmental chemicals in ER signaling pathway. For identifying ER antagonists, VM7Luc4E2 cell line was used to screen against Tox21 compound libraries.
# VM7Luc4E2 cell line (provided by Denison MS, University of California) endogenously express full-length ER-alpha and is stably transfected with a plasmid containing four estrogen responsive elements (ERE) upstream of a luciferase reporter gene. The current screening for identification of ER-alpha inhibitors against Tox21 compound libraries used lower concentration (0.1 nM) of 17beta-Estradiol as a stimulator. The cytotoxicity of the Tox21 compound libraries against VM7Luc4E2 cell line was tested by measuring live-cell protease activity using CellTiter-Fluor assay in the same wells.
# Tox21 Assay Protocol Summary:
# VM7Luc4E2 cells were cultured in phenol red free assay medium containing 10% charcoal stripped FBS for 5 days prior to the assay. The cells were dispensed at 4,000 cells/well in 4 uL of assay medium into white wall/solid-bottom 1536-well plates (Corning Life Sciences, Corning, NY) using a Multidrop Combi (ThermoFisher Scientific, Waltham, MA) dispenser. After the assay plates were incubated at 37C and 5% CO2 for 24 hr, 23 nL of compounds dissolved in DMSO, positive controls or DMSO only was transferred to the assay plates by a Pintool station (Kalypsys, San Diego, CA). The transfer of compounds was followed by the addition of 1 uL of 0.1 nM (final concentration) agonist (17beta-Estradiol)/assay medium using a Flying Reagent Dispenser (FRD, Aurora Discovery, San Diego, CA). The plates were incubated at 37C and 5% CO2 for 22 hr. For cytotoxicity assay, 1 uL of CellTiter-Fluor reagent (Promega Corporation, Madison, WI) was added to each well using the FRD and after 30 min incubation at 37C and 5% CO2, The fluorescence intensity was measured using ViewLux plate reader (PerkinElmer, Shelton, CT).
# On the % scale 0 is the no-effect control and ±100 the full control effect.
row,Compound,"activity change, negative = cytotoxicity"
1,Nc1ccn([C@@H]2O[C@H](CO)[C@@H](O)C2O)c(=O)n1 (stereo not given in full),4.22%
2,c1ccc(CCc2ccccc2)cc1,0.695%
3,CN(C)CCN(C)CCN(C)C,0%
4,Cc1onc(-c2c(Cl)cccc2Cl)c1C(=O)Cl,3.86% [at 42.5 µM]
5,CCOc1ccccc1OCC,2.83%
6,CCOC(=O)C1=NOC(c2ccccc2)(c2ccccc2)C1,-0.61%
7,CC(C)(C#N)Nc1nc(Cl)nc(NC2CC2)n1,-5.25%
8,O=C(O)c1cn(C2CC2)c2cc(N3CCNCC3)c(F)cc2c1=O,0.139% [at 42.5 µM]
9,CCCCCC(=O)OCCc1ccccc1,6.15%
10,CC/C=C\CCOC(C)OCC (stereo not given),-1.14% [at 42.5 µM]
11,COc1cccc(OC)c1C(=O)N[C@@H]1C(=O)N2[C@@H]1SC(C)(C)[C@@H]2C(=O)O,4.36% [at 42.5 µM]
12,CC(=O)c1ccc2ccccc2c1,6.96%
13,C[C@@H]1C[C@H]2[C@@H]3C[C@H](F)C4=CC(=O)C(Cl)=C[C@]4(C)[C@@]3(F)[C@@H](O)C[C@]2(C)[C@@]1(O)C(=O)CO,4.96% [at 42.5 µM]
14,CCCCCCCCCCOc1cc2c(=O)c(C(=O)OCC)c[nH]c2cc1OCC,4.33% [at 8.39 µM]
15,CC(C)C[C@@H](N)C(=O)O,-0.157% [at 19 µM]
16,CCOC(=O)c1ccccc1,-12.4%
17,O=S(=O)(O)c1cc(O)c(O)c(S(=O)(=O)O)c1,0.182%
18,C=C[Si](OC(C)=O)(OC(C)=O)OC(C)=O,-0.887%
19,CC[N+](CC)(CC(=O)Nc1c(C)cccc1C)Cc1ccccc1 (tested in a mixture with another compound),9.15% [at 42.5 µM]
20,[O-][n+]1cccc(CO)c1,7.15% [at 42.5 µM]

row,Compound,"activity change, negative = cytotoxicity"
1,CO/N=C(\C(=O)N[C@@H]1C(=O)N2C(C(=O)O)=C(CSc3nc(=O)c(O)nn3C)CS[C@H]12)c1csc(N)n1,-1.66% [at 42.5 µM]
2,C=CCOCC(O)CO (stereo not given),0.755%
3,CCOc1ccc2nc(S(N)(=O)=O)sc2c1,2.18% [at 42.5 µM]
4,CCN1C=CN(C)C1C (stereo not given),0.169%
5,[Ca+2],-1.1%
6,O=C(CO)[C@@H](O)[C@H](O)[C@H](O)CO,10.1%
7,CCC1C(=O)OCC1Cc1cncn1C (stereo not given),1.63% [at 42.5 µM]
8,COc1c(N2CCNC(C)C2)c(F)cc2c(=O)c(C(=O)O)cn(C3CC3)c12 (stereo not given),-6.72% [at 42.5 µM]
9,CC(C)(CCC(=O)O)C(=O)O,3.63%
10,Cc1ccc(-c2ncc(Cl)cc2-c2ccc(S(C)(=O)=O)cc2)cn1,0.204% [at 42.5 µM]
11,CC(C)[C@H]1CC[C@@H](C)CC1=O,3.69%
12,CC1(C)OC[C@@H](COC(=O)CCc2ccc(OC[C@@H](O)CNCCNC(=O)N3CCOCC3)cc2)O1,-1.65% [at 42.5 µM]
13,CC(C)COC(=O)c1ccc(N)cc1,1.43% [at 42.5 µM]
14,CC1=NN(c2cccc(S(=O)(=O)O)c2)C(=O)C1,4.33%
15,N[C@@H](CCC(=O)O)C(=O)O,-1.3%
16,C=C(C)C(=O)OCC1CCCO1 (stereo not given),8.27%
17,CCOCC(C)O (stereo not given),-1.9%
18,CC(CC=O)CC(C)(C)C (stereo not given),8.13%
19,Nc1c2c(nc3c1CCC3)CCCC2,-9.06% [at 42.5 µM]
20,Cc1nc(C2CCCCC2)c(-c2ccc(S(N)(=O)=O)c(F)c2)o1,-4.52% [at 42.5 µM]
